LANA-H2A inh: blocks KSHV LANA binding to histone H2A/H2B. inhibition, % (concentration not given with the values). 320,000 tested, 0.6% active. cell-free LANA-H2A/H2B peptide, fluorescence polarization. Q9QR71; in the data active means inhibition mostly above about 10%, no sharp cut-off; inactive means mostly below about 6.7%
ABHD5-PLIN5 inh: inhibitors of human ABHD5-perilipin-5 interaction; Q00G26+Q8WTS1; Split G. princeps luciferase complementation, luminescence, 4 h; inhibition, % at 4 µM; 360,000 tested, 0.78% active; AID 602281;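 active means inhibition above the mean inhibition across every tested compound plus 3 SD, cut at about 22% in these data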;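 further: 0% = DMSO only wells and the 100% control is not disclosed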
Target sequence (Q00G26 whole entry, looked up): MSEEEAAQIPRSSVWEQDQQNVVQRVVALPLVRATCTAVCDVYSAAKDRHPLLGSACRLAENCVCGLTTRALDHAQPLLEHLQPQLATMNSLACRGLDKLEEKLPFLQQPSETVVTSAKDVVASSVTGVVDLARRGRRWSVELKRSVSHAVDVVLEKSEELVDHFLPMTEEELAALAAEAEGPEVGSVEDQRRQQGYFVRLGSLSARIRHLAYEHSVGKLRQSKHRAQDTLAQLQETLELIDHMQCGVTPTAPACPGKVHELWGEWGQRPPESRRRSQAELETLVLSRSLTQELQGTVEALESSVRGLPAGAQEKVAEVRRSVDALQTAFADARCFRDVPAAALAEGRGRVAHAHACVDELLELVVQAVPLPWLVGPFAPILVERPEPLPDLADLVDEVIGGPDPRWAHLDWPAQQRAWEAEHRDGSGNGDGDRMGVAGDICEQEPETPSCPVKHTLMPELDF
Target sequence (Q8WTS1 whole entry, looked up): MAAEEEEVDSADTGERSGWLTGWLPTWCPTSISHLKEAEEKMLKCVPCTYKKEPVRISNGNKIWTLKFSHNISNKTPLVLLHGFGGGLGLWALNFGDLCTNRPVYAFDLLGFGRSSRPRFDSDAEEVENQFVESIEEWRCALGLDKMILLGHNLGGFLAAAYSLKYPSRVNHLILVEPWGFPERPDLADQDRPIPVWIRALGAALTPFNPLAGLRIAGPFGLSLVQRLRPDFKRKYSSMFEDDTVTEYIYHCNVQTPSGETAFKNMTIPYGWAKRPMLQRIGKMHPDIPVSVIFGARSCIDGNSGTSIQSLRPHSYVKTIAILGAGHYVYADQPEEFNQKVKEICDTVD
ALR H2O2 inh: human ALR oxidase inhibition via reduced H2O2; P55789; purified ALR, DTT oxidation, H2O2 HRP-luminol luminescence; 290,000 tested, 3.8% active; inhibition, % (no concentration beside the values);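 active means mean replicate inhibition above about 79%, with every replicate also reaching it, limit read from the data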
Rtt109 Vps75: inhibitors of Candida albicans Rtt109/Vps75 histone acetyltransferase; Q5AAJ8; purified Rtt109/Vps75, ThioGlo CoA-SH fluorescence, 4 h; inhibition, % at 34.9 µM; 330,000 tested, 0.16% active; AID 540336;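 active means inhibition of at least 50% in every replicate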
rCAG RNA binder: r(CAG) repeat RNA binding; AID 651821; inhibition, % at 3 µM; TO-PRO-1 dye displacement fluorescence; 370,000 tested, 1.3% active;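 active means inhibition above the plate cutoff, the mean of all test compounds on that plate plus 3 SD, cut at about 35% in these data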;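 further: 0% = DMSO alone and 100% = 100 µM mitoxantrone as full dye displacement; higher means more dye released from RNA so lower well fluorescence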
PRMT1 inh: PRMT1 (human) inhibition, primary screen; AID 652257; 370,000 tested, 1.3% active; recombinant PRMT1, activity-based probe fluorescence polarization; inhibition, % at 2.79 µM;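 active means inhibition above about 21% made by adding two undisclosed values, limit read from the data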
Active calls of the source: *. The list is not random: actives were taken first. Their share in the collection is about 5.9%.

COC(=O)[C@]12C[C@H](CC(=O)NCc3ccccc3)C(=O)N(Cc3ccc4c(c3)OCO4)C1=C[C@H](C(C)C)O[C@@H]2C1CC1 was read as rCAG RNA binder 3 and PRMT1 inh -8.
Screening CCOc1ccc(CSC(=N)N)cc1Cl returned LANA-H2A inh -3, ABHD5-PLIN5 inh 16, ALR H2O2 inh 100*, rCAG RNA binder 3 and PRMT1 inh 2.
For Cc1ccc(NCc2n[nH]c(=S)n2-c2ccccc2)c(C)c1 the results were LANA-H2A inh 3, ABHD5-PLIN5 inh -5, ALR H2O2 inh 98*, Rtt109 Vps75 -5, rCAG RNA binder 1 and PRMT1 inh -3.
For CCc1cc(C(c2cccc(OC)c2)N2CCOCC2)c(NC(=O)c2ccccc2)s1 (stereo not given) the results were LANA-H2A inh 1, ABHD5-PLIN5 inh 13, ALR H2O2 inh 9, Rtt109 Vps75 -1, rCAG RNA binder 5 and PRMT1 inh 0.
Screening Cc1cccc(NC(=O)C(C)SCc2nc3sc(C)c(C)c3c(=O)[nH]2)n1 (stereo not given) returned LANA-H2A inh -21, ABHD5-PLIN5 inh -1, ALR H2O2 inh inconclusive, Rtt109 Vps75 4, rCAG RNA binder 3 and PRMT1 inh 2.
COc1cc(CNCc2ccccn2)ccc1OCc1ccc(Cl)c(Cl)c1 was read as LANA-H2A inh 0, ABHD5-PLIN5 inh 20, ALR H2O2 inh -12, Rtt109 Vps75 14, rCAG RNA binder -8 and PRMT1 inh 4.
`O=c1[nH]c2ccc(NC(=S)Nc3ccccc3)cc2[nH]1` gave LANA-H2A inh 0, ABHD5-PLIN5 inh -12, ALR H2O2 inh 90*, Rtt109 Vps75 6, rCAG RNA binder 1 and PRMT1 inh 1.
Cc1nn(-c2ccccc2)c(Cl)c1/C=N/Nc1ccc(Cl)c(C(=O)O)c1 was read as LANA-H2A inh -12, ABHD5-PLIN5 inh -5, ALR H2O2 inh 96*, Rtt109 Vps75 2, rCAG RNA binder 26 and PRMT1 inh 12.
Screening O=C(c1cccs1)N1C[C@@H](n2cc(-c3ccc(F)cc3)nn2)[C@H](O)C[C@@H]1c1ccccc1 returned ABHD5-PLIN5 inh -6, rCAG RNA binder 2 and PRMT1 inh -6.
For COc1cc(/C=N/NC(=O)CSc2n[nH]c(=O)[nH]c2=O)cc(OC)c1O the results were LANA-H2A inh -3, ABHD5-PLIN5 inh -1, ALR H2O2 inh 98*, Rtt109 Vps75 -11, rCAG RNA binder -1 and PRMT1 inh -3.
`CC(C)c1[nH]nc2c1C(c1ccccc1)N(c1ccccc1)C2=O` (stereo not given) gave rCAG RNA binder 2 and PRMT1 inh 0.
Screening COC(=O)C[C@H]1c2cc(F)ccc2S(=O)(=O)N1c1ccc(N(C)C)cc1 returned LANA-H2A inh 1, ABHD5-PLIN5 inh -6, ALR H2O2 inh 99*, Rtt109 Vps75 -12, rCAG RNA binder -2 and PRMT1 inh -1.
Screening CC[n+]1c(S(=O)(=O)[O-])ccc2ccc(C)cc21 returned LANA-H2A inh -1, ABHD5-PLIN5 inh -2, ALR H2O2 inh -4, Rtt109 Vps75 4, rCAG RNA binder 2 and PRMT1 inh 5.
`N#CCc1ccc(Oc2ncccn2)cc1` gave LANA-H2A inh -2, ABHD5-PLIN5 inh 0, ALR H2O2 inh -9, Rtt109 Vps75 4, rCAG RNA binder 2 and PRMT1 inh -2.
For CCCCCCCCN1C(=O)[C@@H](CC(=O)N2CCN(C(=O)c3ccco3)CC2)C[C@@]2(C(=O)OC)C1=C[C@H](COCc1ccccc1)O[C@@H]2C the results were rCAG RNA binder 6 and PRMT1 inh 0.
COc1ccc(N2CCN(c3n[nH]c(N)n3)CC2)cc1 was read as LANA-H2A inh -4, ABHD5-PLIN5 inh -5, ALR H2O2 inh 98*, Rtt109 Vps75 -15, rCAG RNA binder 2 and PRMT1 inh -1.
`CCN(CC)c1ccc(/C=N/N2CCOCC2)cc1` gave LANA-H2A inh 1, ABHD5-PLIN5 inh -19, ALR H2O2 inh 99*, Rtt109 Vps75 12, rCAG RNA binder -8 and PRMT1 inh 0.
For NC1=C(c2ccc([N+](=O)[O-])cc2)C(=O)CO1 the results were LANA-H2A inh -7, ABHD5-PLIN5 inh -2, rCAG RNA binder 6 and PRMT1 inh -2.
Screening CCc1ccc(C(CC(=O)c2ccc(Cl)cc2)C(=O)O)cc1 (stereo not given) returned LANA-H2A inh -2, ABHD5-PLIN5 inh 1, ALR H2O2 inh 6, Rtt109 Vps75 1, rCAG RNA binder 22 and PRMT1 inh 1.
CCCC(=O)N1CCC1(C)C(=O)NS(=O)(=O)c1cc(C)ccc1F (stereo not given) was read as ABHD5-PLIN5 inh 7, rCAG RNA binder 2 and PRMT1 inh 0.
Screening COc1ccccc1N1C(=O)CC(Sc2nc(C)cc(C)n2)C1=O (stereo not given) returned LANA-H2A inh -2, ABHD5-PLIN5 inh 0, ALR H2O2 inh 0, rCAG RNA binder -1 and PRMT1 inh 5.
Screening Cc1cc(C)n2nc[n+](C)c2n1 returned LANA-H2A inh 19*, ABHD5-PLIN5 inh 0, Rtt109 Vps75 5, rCAG RNA binder 1 and PRMT1 inh -1.
CCn1c(N)c(C(=O)NCc2ccc3c(c2)OCO3)sc1=S was read as LANA-H2A inh 5, ABHD5-PLIN5 inh -1, ALR H2O2 inh 99* and Rtt109 Vps75 -1.
For Cc1ccc(NC(=C(C#N)C#N)c2ccccc2)cc1 the results were ABHD5-PLIN5 inh 3, rCAG RNA binder 1 and PRMT1 inh -1.
Screening CNC(=S)Nc1ccc(Br)cc1 returned LANA-H2A inh 2, ABHD5-PLIN5 inh 0, Rtt109 Vps75 2, rCAG RNA binder 0 and PRMT1 inh -1.
For Oc1ccc(/C=N/N=C/c2ccc(O)cc2)cc1 the results were LANA-H2A inh 1, ABHD5-PLIN5 inh -4, ALR H2O2 inh 96*, Rtt109 Vps75 -5, rCAG RNA binder 0 and PRMT1 inh -1.
Screening CCN(c1ccccc1)S(=O)(=O)c1ccc(C(=O)N(CCCN(C)C)c2nc3cc4c(cc3s2)OCO4)cc1 returned LANA-H2A inh -2, ABHD5-PLIN5 inh 15, ALR H2O2 inh 18, Rtt109 Vps75 38, rCAG RNA binder 0 and PRMT1 inh 1.
For CC(C)c1ccc(NC2CCCN(C(=O)c3ccoc3)C2)cc1 (stereo not given) the results were LANA-H2A inh 3, ABHD5-PLIN5 inh -8, ALR H2O2 inh 99*, Rtt109 Vps75 3, rCAG RNA binder -6 and PRMT1 inh -3.
For CC(=O)N1CCN(c2ccc(NC(=O)c3ccc(Cl)cc3)cc2)CC1 the results were LANA-H2A inh 1, ABHD5-PLIN5 inh 9, ALR H2O2 inh 3, Rtt109 Vps75 15, rCAG RNA binder -3 and PRMT1 inh 0.
Screening CCOc1ccc2[nH]c3c(NCCO)ncnc3c2c1 returned LANA-H2A inh -5, ABHD5-PLIN5 inh -2, ALR H2O2 inh 89*, Rtt109 Vps75 2, rCAG RNA binder 5 and PRMT1 inh 3.
`COC(=O)c1c(NC(=O)CCC(=O)O)sc(Cc2ccccc2)c1C` gave LANA-H2A inh -3, ABHD5-PLIN5 inh -1, Rtt109 Vps75 -18, rCAG RNA binder 33 and PRMT1 inh 3.

Source: PubChem BioAssay (several laboratories)
